SNCA expr inhib = reduces expression of the alpha-synuclein gene; 140,000 compounds, 0.17% hits; HEK-293 SNCA-luciferase knock-in, luminescence, 24 h; Potency, µM (titrated, usually from 57.2 µM), without a hit: top-dose activity change, negative = inhibition, most hits filed as inhibitors; AID 1671194;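 note: potency is the fitted concentration of half-maximal effect; plate controls were DMSO cells for no effect and cell-free wells for full effect; nearly all actives have a fitted effect of over 45% in size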
IP6K1 inhibitor = IP6K1 kinase inhibition; Q92551; IP6K1 kinase, ADP-Glo luminescence, 2 h; active compounds read low; AID 1645851; activity change, % (series mostly up to about 58 µM); 140,000 compounds, 0.81% hits; in the data active = activity change below about -25%; note: % is set by controls: 0 for no effect and ±100 for the full control effect
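ADP-Glo luminescence measures ADP made by human IP6K1 during a 2 h RT reaction with ATP/IP6 (mix at 1.3 mM/130 uM); top library doses 57.5 and 19.1 uM final.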
KDM5B inhibitor = blocks human KDM5B histone demethylase activity; Potency, µM (doses to about 57.7 µM), most hits filed as inhibitors; 220,000 compounds, 2.6% hits; Q9UGL1; KDM5B demethylase, FDH-coupled NADH fluorescence (FDH is formaldehyde dehydrogenase); note: potency is the fitted concentration of half-maximal effect; 0% is about no effect; nearly all actives have a fitted effect of over 70% in size
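Inhibition is measured as reduced NADH fluorescence generation from FDH coupling to formaldehyde release. Truncated KDM5BΔAP at 200 nM final acts on H3K4me3 peptide (12.5 µM in substrate mix) in pH 7.5 HEPES buffer with Tween-20, 30 min, room temperature.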
HEK293 viab = reduces viability of HEK-293 SNCA reporter cells; HEK-293-SNCA-luc viability, GF-AFC fluorescence, 24 h; Potency, µM (doses to about 57.1 µM), inactives show top-dose activity change, negative = cytotoxicity, usual class: cytotoxic; 150,000 compounds, 0.12% hits; AID 1671193;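 note: potency is the fitted concentration of half-maximal effect; 0% = DMSO-treated cells and -100% = medium-only wells without cells; nearly all actives have a fitted effect of over 30% in size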
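Cytotoxicity counterscreen: after 24 h compound treatment of genome-edited SNCA-luciferase HEK-293 cells, live-cell protease substrate GF-AFC read by fluorescence after 30 min; activity scaled between DMSO (0%) and medium-only (-100%), curves Hill-fitted.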
* hit, by the source's call; i = inactive; u = inconclusive; x = no result shown; ! = not active in a repeat; [ ] = dose if it differs, or a comment. An excerpt weighted towards active compounds, which were near 2.8% of everything screened. Unless noted, calls come from the whole dose curve; as a rule, active = well fitted curve in the direction sought with a large enough effect; inconclusive = small, poorly fitted or top-dose-only effect, or another doubt; inactive = no such curve, though single readings can be large; an effect the other way counts as inactive or inconclusive.

SMILES	SNCA expr inhib	IP6K1 inhibitor	KDM5B inhibitor	HEK293 viab
O=C(NCc1nnc2c(-c3nc(C4CC4)no3)cccn12)c1cccc(F)c1	5%	-5	25µM*	-2%
CCN(CC)c1cc(CCC(=O)NCc2ccc(N3CCOCC3)cc2)ccn1	25%	-3	u	-9%
O=C(c1cc2c(s1)CN(C1CCCC1)C2)N1CCCN(c2ncccn2)CC1	1%	8	6.3µM*	-12%
Cc1ccc2c(c1)C(c1ccccc1)N(C(=O)c1ccccc1F)CC(=O)N2 (centres undefined)	-17%	-14	u	-3%
Cc1ccccc1Cc1c(C)nc2c(C(=O)N3CCC(Cc4nncn4CC4CC4)CC3)cnn2c1C	2%	16	25µM*	-11%
Cc1cc(CNC(=O)C2(C(N)=O)CC2)c2[nH]c(-c3ccccc3)c(C)c2c1	u	23	28µM*	-22%
CN1Cc2cccn2CC1CNC(=O)Cc1ccccc1 (centres undefined)	-18%	-8	18µM*	3%
Cc1ccc(CC(=O)NCc2nnc3c(-c4nc(C5CC5)no4)cccn23)cc1	0%	5	u	-9%
O=C(Nc1ccc(Br)cn1)c1cc(-c2ccccc2)on1	x	x	i	x
Cc1nc2cnccn2c1C(=O)NCC1CCCCC1	x	12	x	x
Cc1cc(NC(=O)COC(=O)C2(c3ccc(Cl)cc3)CC2)no1	x	x	i	x
O=C1NCc2ccccc2CC12CCCN(Cc1cccc(OC(F)(F)F)c1)C2 (centres undefined)	2%	7	i	-13%
Cc1ccsc1/C=N/N=C1c2ccccc2-c2ccccc21	x	x	i	x
C=CC(=O)Nc1cccc(Nc2nc(NC3CCC(N(C)C)CC3)nc3c2ncn3C(C)C)c1 (centres undefined)	3µM*	x	x	u
Brc1ccc(-c2ccnc3nc(-c4ccco4)nn23)s1	1%	-11	28µM*	-7%
O=C(NC1CCN(c2nc3ncccc3o2)CC1)C1CC1	8%[87.6 µM]	-3	28µM*	-12%[87.6 µM]
Cc1nc(Nc2n[nH]c3c2CN(C(=O)N[C@H](CN(C)C)c2ccccc2)C3(C)C)c2sccc2n1	0.015µM*	28	x	u
O=C(c1ccc2oc(-c3ccnc(Cl)c3)nc2c1)N1CCOCC1	-23%	-14	x	-5%[12.5 µM]
Cc1nn(-c2ccc(C(C)(C)C)cc2)c(C)c1[C@@H]1C=C[C@@H](NC(=O)NCc2ccccc2)C1	36%[87.6 µM]	13	32µM*	u
CCN(C(=O)Cn1cccc1-c1nc(-c2ccc(OC)c(F)c2)no1)c1cccc(C)c1	103%	10	28µM*	-25%
CCn1c(C)c(C(C)=O)c2cc(OCC(O)CN3CCCCCC3)ccc21 (centres undefined)	x	x	i	x
COc1ccc(-c2cnc3[nH]cc(CC(=O)Nc4cccc(N(C)C)c4)c3c2)cc1	27%[87.6 µM]	-20	u	-28%[87.6 µM]
O=C(NCc1ccco1)[C@@H]1Cc2nc[nH]c2CN1Cc1ccc(Cl)cc1	u	9	u	-5%[87.6 µM]
COCCNc1ccc2nnc(-c3ccccn3)n2n1	-17%[87.6 µM]	3	u	9%[87.6 µM]
O=C(c1cc(Br)cn2ccnc12)N1CCOCC1	42%[87.6 µM]	11	28µM*!	10%[87.6 µM]
SMILES	SNCA expr inhib	IP6K1 inhibitor	KDM5B inhibitor	HEK293 viab
O=C(NCc1ccccc1)O[C@@H]1CO[C@H]2[C@@H]1OC[C@@H]2Nc1nccc(-c2ccc3c(c2)OCO3)n1	u	-5	u	-17%
Cc1nn(-c2ccccc2)c2c1C(C)N(CC1CN(C(=O)c3ccccc3)C1)C2=O (centres undefined)	x	8	x	x
Cc1cccnc1CN(C)C(=O)c1ccc2nc(-c3ccccc3)cn2c1	1%	-14	28µM*	1%
Cc1ccc(CNC(=O)c2ccc(-c3nnc4ccc(NC(=O)C5CCC5)cn34)cc2)cc1	1%	6	u	-3%
CC(C)Cc1nc2nccc(-c3ccco3)n2n1	-3%	6	25µM*	-3%
COCCN(C)C(=O)c1ccc2c(c1)C1(CCN(CC3CC3)C1)CN2Cc1ccccc1 (centres undefined)	-24%[87.6 µM]	12	u	-9%[87.6 µM]
COc1ccc(-c2ccc3nnc(CNC(=O)c4cccc(OC)c4)n3n2)cc1	-14%	14	28µM*	-1%
COc1ccc(CN2CCn3c(nn(-c4ccc([N+](=O)[O-])cc4)c3=O)C2)cc1	-3%	11	32µM*	-5%
O=C(NCc1ccc(F)cc1)c1nc(-c2cccc(C(F)(F)F)c2)c2cnccn12	33%	0	28µM*	5%
Cc1ccc(CN2CCN(C(=O)c3ccc4c(c3)C(O)CCCCCN4C)CC2)cc1 (centres undefined)	11%	-4	u	-3%
CN(Cc1ccco1)C(=O)c1cccc(S(=O)(=O)N2CCCCC2)c1	x	x	i	x
O=C(Nc1nn(-c2cccc(F)c2)c2cccc(N3CCOCC3)c12)C1CCC1	133%	0	32µM*	-2%
CS(=O)(=O)c1ccc2nc(NC(=O)COc3ccc(F)cc3)sc2c1	x	x	i	x
CC(C)NC(=O)N[C@H]1CCN2C(=O)c3cc(-c4ccc(Cl)cc4)ccc3NC(=O)[C@H]12	24%[87.6 µM]	-3	32µM*	3%[87.6 µM]
CCOc1ccc(-c2cc3c(=O)n(CCNC(=O)c4ccc(C)c(C)c4)ccn3n2)cc1	33%	-6	18µM*	2%
Cc1ccccc1-c1cnc2[nH]cc(CC(=O)NCCN(C)C)c2c1	u	-15	35µM*	8%[87.6 µM]
CC(=O)SCC(=O)C(C#N)c1ccccn1 (centres undefined)	x	x	i	x
Cc1noc(-c2ccn3c(CNC(=O)c4ccc5ccccc5n4)nnc3c2)n1	u	40	6.3µM*	-18%
Oc1ccccc1CN1CCNc2cc(Nc3cccnc3)ncc2C1	15%[87.6 µM]	-22	35µM*	-14%[87.6 µM]
CCOC(=O)[C@@H]1CN(C(=O)C(C)C)[C@H]2c3ccc(OC)cc3O[C@@H]12	x	6	x	x
COC(=O)C1=C(C)N=C2SC=C(CC(=O)N(C)Cc3ccco3)N2C1c1ccc(Cl)cc1 (centres undefined)	-8%	10	18µM*	19%
COc1cccc(-c2ocnc2C(=O)Nc2ccccc2OC)c1	x	x	i	x
Cc1nc(CN2C[C@H](C(=O)N3CCN(c4ccccn4)CC3)C[C@@H]2c2ccc(F)cc2)cs1	-29%	-3	28µM*	-7%
O=C(NCCN1CCOCC1)c1ccc(-c2ccc(N3CCCCCC3)nc2)cc1	-10%	-3	28µM*	-25%
CC(=O)Nc1cccc(-c2cc(-c3c(C)noc3C)c3cncn3c2)c1	35%[87.6 µM]	-5	40µM*	3%[87.6 µM]
SMILES	SNCA expr inhib	IP6K1 inhibitor	KDM5B inhibitor	HEK293 viab
CCCS(=O)(=O)N[C@@H]1CN(c2ncccn2)C[C@H]1CN(C)C	12%	12	28µM*	-6%
COc1cccc(NC(=O)C2(C)CCc3cnc(N4CCOCC4)nc32)c1 (centres undefined)	-11%[87.6 µM]	12	28µM*	-10%[87.6 µM]
O=C(NCc1nnc2ccc(-c3ccc(F)cc3)nn12)c1cccc(C(F)(F)F)c1	-5%	12	28µM*	-14%
Cc1ccc(NC(=O)/C=C/c2cccs2)cc1C	x	x	i	x
O=C(NCc1nnc2c(-c3nc(C4CC4)no3)cccn12)c1nccc2ccccc12	7%	45	u	-16%
Cn1ncc2c(C(=O)N3CCCCC3)cc(-c3ccccc3F)nc21	x	1	x	x
CCCn1c(C)cnc1CC1CCCN(S(=O)(=O)c2cccs2)C1 (centres undefined)	-1%	2	i	-2%
Cc1ccc2c(n1)N(C)[C@H](CO)CCN(Cc1ccc(F)cc1)C2	8%[87.6 µM]	-3	35µM*	-6%[87.6 µM]
CN(C)c1ccc(C(=O)NNC(=O)c2ccccc2F)cc1	x	x	i	x

Screening results as filed in PubChem.
